# Assay results taken from PubChem BioAssay AID1032 (The Scripps Research Institute Molecular Screening Center, 2008).
# The whole screen tested about 200,000 compounds, of which about 670 (0.34%) were called active. For the sample, actives were picked, then their nearest neighbours and some compounds at random. Values without a mark were called inactive. Cut-off read from the data, not from the text of the source: active = activation above about 22%; inactive = the rest.
# Biological target: Peroxisome proliferator-activated receptor gamma (Homo sapiens) (UniProt P37231)
# Sequence (P37231 whole entry, looked up): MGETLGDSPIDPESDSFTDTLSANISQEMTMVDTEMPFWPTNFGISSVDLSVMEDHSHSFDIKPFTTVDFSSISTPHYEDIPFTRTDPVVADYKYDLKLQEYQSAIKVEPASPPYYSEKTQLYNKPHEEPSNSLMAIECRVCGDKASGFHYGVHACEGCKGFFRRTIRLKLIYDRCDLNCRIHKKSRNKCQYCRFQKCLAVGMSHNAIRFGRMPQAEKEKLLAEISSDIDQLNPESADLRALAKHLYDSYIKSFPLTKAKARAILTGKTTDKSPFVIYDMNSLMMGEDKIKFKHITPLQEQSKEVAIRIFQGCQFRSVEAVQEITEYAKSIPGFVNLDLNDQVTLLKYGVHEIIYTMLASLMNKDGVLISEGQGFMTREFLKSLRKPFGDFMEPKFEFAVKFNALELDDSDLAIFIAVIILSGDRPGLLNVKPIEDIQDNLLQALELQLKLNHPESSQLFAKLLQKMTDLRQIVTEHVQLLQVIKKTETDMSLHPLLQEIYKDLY
# Assay: compounds enhancing SRC-2 coactivator binding to PPARgamma – biochemical, HTS, primary screen (AID 1032);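 note: 0% = vehicle and 100% = reference agonist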
# Conditions: PPARgamma LBD-SRC-2 recruitment, at 8 µM, active compounds read high
row,SMILES,activation
1,Cc1cc(C)nc(NC(=O)c2cccc([N+](=O)[O-])c2)c1,-5.12%
2,NC(=O)COc1ccc(C23CC4CC(CC(C4)C2)C3)cc1,13.6%
3,CCOC(=O)c1c(NC(=O)CNC2CCCc3ccccc32)sc(C(N)=O)c1C (stereo unspecified),19.8%
4,O=c1oc(/C=C/c2ccccc2)nc2ccccc12,-0.23%
5,O=C(CSCc1ccc(Cl)cc1)N1CCCCC1,7.59%
6,CN(C)c1ccnc(Oc2ccc(F)cc2)c1C#N,7.04%
7,C=C(C)C1CC=C(C)/C(=N/NC(=O)CCCNc2cccc(C)c2)C1 (stereo unspecified),3.8%
8,COc1ccc(C(=O)Nc2ccc3nc(N4CCCCC4)cc(C)c3c2)cc1OC,4.19%
9,Cc1ccc(C(=O)COC(=O)CCN2C(=O)C3C4CC(C(Br)C4Br)C3C2=O)cc1 (stereo unspecified),3.47%
10,COC(=O)c1[nH]c2ccc(Br)cc2c1NC(=O)Oc1ccccc1,30% (active)
11,CCC(CC)C(=O)Nc1ccc(S(=O)(=O)Nc2nccs2)cc1,-6.57%
12,Oc1cccc2ccc(/C=C/c3ccc(Br)s3)nc12,-1.88%
13,CCC(=O)OCCNc1nc(-c2ccccc2)nc2ccccc12,0.25%
14,O=C(CNS(=O)(=O)c1ccccc1)NCC(=O)OCc1ccccc1F,-5.13%
15,CC(C)CN1CCNC(=O)C1CC(=O)N(C)CC1CCOCC1 (stereo unspecified),-4.08%
16,Cc1c(CN2CCC(CO)(CCOc3ccccc3)CC2)[nH]c2ccc(Cl)cc12,3.77%
17,Fc1ccc(COc2cccc(-c3n[nH]c(=S)o3)c2)cc1,44.9% (active)
18,O=C(Nc1ccccc1F)c1ccc(Cn2cc(Br)cn2)cc1,-1.02%
19,Cc1cccn2c(CN(C)C3CCCc4ccccc43)c(C(=O)N3CCOCC3)nc12 (stereo unspecified),-1.89%
20,CN(C)c1ccc(/C=N/N(Cc2ccccc2)c2ccccc2)cc1,11.9%
21,Cn1ccc(=NC=C(C#N)C#N)c2ccccc21,-3.24%
22,COc1ccc(NC(=O)CN(C)CC(=O)Nc2cccc(C(F)(F)F)c2)cc1,-2.86%
23,Cc1ccc(-c2csc(SCC(=O)Nc3cc(C)on3)n2)cc1,-2.51%
24,O=C(Oc1ccccc1)Oc1ccc2c(c1)oc(=O)c1ccccc12,48.7% (active)
25,O=C(Nc1ccc2cn[nH]c2c1)c1ccc(S(=O)(=O)N2CCOCC2)cc1,3.19%
26,CCN(CC)CCCNC(=O)CCc1ccccc1,9.5%

row,SMILES,activation
1,O=C(Nc1ccncc1)c1ccccc1[N+](=O)[O-],-0.46%
2,Cc1cccc(OCc2ccc(C(=O)Nc3ccc(F)cc3)cc2)c1,-0.72%
3,CCOC(=O)/C=c1\s/c(=C\c2ccc(C#N)cc2)c(=O)n1CC(=O)Nc1cccc(C)c1C,2.46%
4,CCOC(=O)N/N=C/c1cccnc1,3.1%
5,CC(=O)c1cccc(CN2CCC(CO)(Cc3ccccc3)CC2)c1,4.63%
6,Cc1ccccc1-c1n[nH]c(=S)n1C,7.57%
7,O=C(CN(C(=O)c1csnn1)c1cccc(F)c1)NCc1ccc(F)cc1,-2.69%
8,Cc1cc(C)c2nc(N3CCCC3)c(C#N)cc2c1,1.23%
9,CN(C)CCOc1ccc(Cl)cc1C(C)(C)C,3.96%
10,CCN(/N=C/c1ccc(N(C)C)cc1)c1nc2ccccc2[nH]1,23% (active)
11,CSc1nc(N)c(C#N)c(-c2ccccc2Cl)c1C#N,-6.37%
12,O=C(Oc1cccc(O)c1)C1CCCCC1,1.13%
13,O=C(NCc1nnc(SCC(=O)N2CCC(Cc3ccccc3)CC2)o1)c1ccco1,0.71%
14,Cc1ccc(NC(=O)c2ccc(Oc3ncccn3)cc2)cc1,3.49%
15,O=C(/C=C/Nc1ccccc1OC(F)(F)F)C(F)(F)F,1.89%
16,CC(=O)c1sc2nc(SCC(=O)N3CCCCC3)[nH]c(=O)c2c1C,27.8% (active)
17,CCOC(=O)C1CCN(C(=O)CSc2cc(=O)n(C)c3ccccc23)CC1,56.4% (active)
18,Oc1oc(-c2ccccc2Br)nc1/C=N/c1ccccn1,7.3%
19,CC(=O)NC1C(OCc2ccccc2)OC(COC(C)=O)C(OC(C)=O)C1OC(C)=O (stereo unspecified),4.63%
20,C#CCOCCOCCOCCNc1nc(N2CCN(C(=O)C(Cc3ccc(O)cc3)n3cc(C(N)CC(C)C)nn3)CC2)nc(N2CCN(C(=O)C(Cc3ccc(O)cc3)n3cc(C(N)C(C)CC)nn3)CC2)n1 (stereo unspecified),-8.91%
21,Cc1ccc(-c2cc(C(=O)NCc3cn(C)nc3C)c3cc(Br)ccc3n2)cc1,37% (active)
22,Cc1nc2ccccc2n1CC(=O)N/N=C/c1cccnc1,2.27%
23,O=C(NNc1ccccc1Cl)C(O)(c1cccc(C(F)(F)F)c1)c1cccc(C(F)(F)F)c1,17.2%
24,COc1ccc2c(Cl)c(C(=O)NCc3ccco3)sc2c1,4.82%
25,c1ccc(CSc2ncnc3c2sc2nc(N4CCOCC4)c4c(c23)CCCC4)cc1,96% (active)
